JMJD2C inh = human JMJD2C demethylase inhibition; GST-JMJD2C(1-420) H3K9me3 demethylation, DELFIA europium; inhibition, % at 2.35 µM; 330,000 tested, 0.069% active; AID 2099;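 active means more than half of a compound's replicate wells show inhibition beyond 50%, single wells judged on their own value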;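 further: signal counts dimethyl H3K9 product captured on neutravidin plate; 0% = median of DMSO wells and 100% = 0.3 times that DMSO median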
Target sequence (Q9H3R0 1-420 limits assumed): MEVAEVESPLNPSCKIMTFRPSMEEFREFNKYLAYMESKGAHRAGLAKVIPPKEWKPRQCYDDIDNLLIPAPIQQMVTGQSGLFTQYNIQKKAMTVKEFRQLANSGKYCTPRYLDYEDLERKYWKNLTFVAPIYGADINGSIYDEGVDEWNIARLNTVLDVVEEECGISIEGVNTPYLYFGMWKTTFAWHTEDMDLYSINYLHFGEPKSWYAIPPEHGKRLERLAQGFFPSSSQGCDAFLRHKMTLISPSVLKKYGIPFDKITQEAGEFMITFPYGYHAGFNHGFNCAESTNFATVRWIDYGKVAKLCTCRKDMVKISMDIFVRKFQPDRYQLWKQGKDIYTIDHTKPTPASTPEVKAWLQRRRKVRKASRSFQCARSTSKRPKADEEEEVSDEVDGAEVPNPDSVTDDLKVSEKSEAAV
MIN6 prolif = MIN6 beta-cell proliferation induction; MIN6 cells proliferation, ATPlite luminescence, 48 h; cells starved in 0.2% serum; 100% = growth in 10% serum; proliferation, % at 10 µM; 330,000 tested, 0.29% active; AID 2380;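 active means compounds whose signal lies at least 3.5 SD above the mean of all wells on their plate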;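 further: 0% = DMSO-treated cells in low-serum medium and 100% = 10% serum control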
Granule exo inh = blocks lytic granule exocytosis; inhibition, % at 10 µM; 360,000 tested, 0.66% active; TALL-104 LAMP-1 surface exposure, flow cytometry; cells stimulated with thapsigargin and PMA;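 active means inhibition above about 55%, limit read from the data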
ALR inh = inhibitors of human sulfhydryl oxidase ALR. P55789. purified ALR, DTT oxidation, H2O2 HRP-luminol luminescence. inhibition, % (concentration not given with the values). 290,000 tested, 3.8% active. AID 485317;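 active means mean replicate inhibition above about 79%, with every replicate also reaching it, limit read from the data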
Target sequence (P55789 whole entry, looked up): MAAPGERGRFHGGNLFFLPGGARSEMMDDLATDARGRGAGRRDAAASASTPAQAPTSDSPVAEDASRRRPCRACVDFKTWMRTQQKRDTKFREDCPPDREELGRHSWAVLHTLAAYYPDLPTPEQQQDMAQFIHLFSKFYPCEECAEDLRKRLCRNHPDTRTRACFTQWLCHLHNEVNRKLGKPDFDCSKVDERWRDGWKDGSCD
M18AAP inhibitor = PfM18AAP enzyme inhibition; inhibition, % at 7.35 µM; recombinant PfM18AAP, H-Glu-NHMec fluorogenic cleavage; 290,000 tested, 1.2% active;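 active means inhibition above the campaign mean inhibition over all tested compounds plus 3 SD, cut at about 28% in these data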;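 further: 0% = plate median of test compound wells and 100% = 2 mM ZnCl2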
SMARCA2 act = activators of SMARCA2 function | MG213 cells, MMTV-luciferase reporter, dexamethasone, overnight | activation, % at 9.1 µM | 370,000 tested, 1% active | AID 652017; in the data active means activation above about 7.8%;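 further: 0% = vehicle wells and 100% = reference activator wells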
An asterisk follows results filed as active; x = no result shown; ! = repeats disagree. An excerpt weighted towards active compounds, which were near 5.4% of everything screened.

SMILES | JMJD2C inh | MIN6 prolif | Granule exo inh | ALR inh | M18AAP inhibitor | SMARCA2 act
Cc1ccc(-n2c(Cc3cccn3C)nnc2SCC(=O)NCc2ccc3c(c2)OCO3)cc1 | -1.8 | -0.6 | -0.8 | x | 30.3* | -2.6
CCN(CC)CCCNC(=O)c1cc(-c2ccccc2)c(N2CCCCC2)s1 | -7.0 | -4.8 | 31.8 | 98.7* | 5.4 | -2.8
O=c1cc(CN2CCN(c3ccc(Cl)c(Cl)c3)CC2)c2c(ccc3ccccc32)o1 | x | x | 0.5 | x | x | 3.4
COc1ccc(N2C(=O)CC(Sc3n[nH]c(-c4cccc(C)c4)n3)C2=O)cc1 (configuration not stated) | 10.9 | -4.0 | 94.8* | 98.6* | -36.1 | 4.6
COc1cccc(CC(=O)N(Cc2ccccc2)c2ccccc2C(=O)Nc2cc(OC)ccc2OC)c1 | x | x | x | x | x | -3.6
CCCCOc1ccc(-c2nc(=S)[nH][nH]2)cc1 | -8.2 | -2.6 | 7.6 | 98.8* | -23.0 | -0.9
CCCC(=O)Nc1ccc(Nc2ccccc2)cc1 | -9.0 | 0.0 | -1.2 | 99.2* | 6.0 | -0.1
Cc1ccc(N2CCN(S(=O)(=O)c3cccs3)CC2C)cc1 (configuration not stated) | -12.2 | -4.6 | 1.2 | 99.4* | -1.9 | -1.1
CCn1c(=NC(=O)CSC(C)=O)sc2cc(OC)ccc21 | -3.9 | -5.8 | -0.8 | 52.5 | 1.4 | -0.8
COc1cc(/C=N/NC(=S)Nc2cccc(C(=O)O)c2)ccc1O | -6.6 | -1.4 | -1.2 | 99.0* | 19.9 | 4.3
CCOC(=O)/C=C/c1nc(C(=O)OCC)c(C)c(=O)[nH]1 | -6.4 | -2.5 | 0.6 | 96.9* | -7.2 | 0.4
Oc1ccc(Br)cc1-c1nc2cnccn2c1NC1CCCC1 | -1.1 | -4.2 | 1.9 | 94.4* | 5.6 | -2.2
C=CCNC(=S)Nc1ccc(N(C)C)cc1 | 7.5 | -2.1 | 6.0 | 99.0* | 5.8 | -0.2
CC(C)Oc1ccc(CN2CCC2(C)C(=O)Nc2cccc(Oc3ccccc3)c2)cc1 (configuration not stated) | x | x | -8.6 | x | x | -2.7
S=C(N/N=C/c1cccs1)NC1CC2CCC1C2 (configuration not stated) | 3.1 | -3.9 | 1.1 | -0.2 | 15.5 | -1.5
COc1ccc(Cc2nnc(SCC(=O)Nc3ccc(C)cc3)n(N)c2=O)cc1 | 2.3 | 0.0 | 3.1 | -4.6 | x | -4.8
COC(=O)c1ccc2c(c1)N(C)CCS2 | 7.6 | -3.4 | -1.8 | 14.9 | -1.9 | 1.3
COC(=O)C1=C(C)N(Cc2cccc(C(F)(F)F)c2)C(=NCc2ccc(C(F)(F)F)cc2)NC1c1cccc(C(F)(F)F)c1 (configuration not stated) | x | x | x | x | x | -3.9
CCc1nnc2c3cnn(-c4ccccc4)c3ncn12 | -7.7 | -1.4 | -0.1 | -4.9 | -0.5 | 5.4
Cc1ccc(C(=O)NNC(=O)C2CC2)cc1Br | -40.3 | 0.3 | -6.6 | 87.6* | -15.5 | 1.3
O=C(CSc1nnc(-c2cccnc2)n1-c1ccc(Cl)cc1)Nc1ccc(S(=O)(=O)Nc2nccs2)cc1 | x | x | x | x | x | -3.3
CCCC[C@H]1C2CC(OC(=O)Nc3ccccc3Cl)C(C2)[C@H]2CCCCN21 (some centres not stated) | x | x | x | x | x | -1.1
COc1ccc(NC(=O)CSc2ccc(NC(C)=O)cc2)cc1S(=O)(=O)N1CCCCC1 | 3.4 | 1.3 | 2.9 | 98.8* | 2.9 | -0.7
C[C@H](O)[C@@H]1CN2CCc3ccc(-c4ccc5c(c4)OCO5)cc3[C@@H]2C[C@@H]1N(C)Cc1cc(Cl)cc(Cl)c1 | x | x | x | x | x | 1.4
Cc1c(C)c2ccc(OCC(=O)NCCc3c[nH]c4ccccc34)cc2oc1=O | x | x | -1.9 | x | x | -0.5
SMILES | JMJD2C inh | MIN6 prolif | Granule exo inh | ALR inh | M18AAP inhibitor | SMARCA2 act
C=CCN1[C@H](CO)[C@H](c2ccc(C#CC3(O)CCCC3)cc2)[C@@H]1C#N | x | x | x | x | x | -3.8
Cc1[nH]n(-c2ccccc2)c(=S)c1C=Nc1ccc([N+](=O)[O-])cc1 | 18.7 | x | 7.3 | x | 50.9* | 5.9
COc1ccc(-c2nc(CS(=O)CC(=O)NCc3ccco3)c(C)o2)cc1 (configuration not stated) | 0.3 | -0.3 | 1.1 | 98.9* | 6.9 | -1.1
C=CCN1C(=O)[C@@H](CC(=O)N2CCSCC2)[C@]2(C(=O)OC)CCCCC=C12 | x | x | x | x | x | -2.4
COC(=O)C[C@H]1c2cc(F)ccc2S(=O)(=O)N1c1ccc(N(C)C)cc1 | 1.3 | -0.7 | -0.9 | 98.7* | x | -0.3
CCOc1cc(C2Nc3cccc4cccc(c34)N2)ccc1O | 5.7 | -5.9 | 13.1 | -15.5 | 6.8 | x
Cc1ccc(-n2c(-c3cccc(C)c3)n[nH]c2=S)cc1 | -10.5 | -2.4 | 6.6 | 14.4 | -2.4 | -0.7
Cc1nnc(N2C(=O)C(O)=C(C(=O)c3ccco3)C2c2cccc([N+](=O)[O-])c2)s1 (configuration not stated) | 8.0 | 0.1 | -6.3 | x | -1.8 | -3.3
COC(=O)[C@]12C[C@H](CC(=O)NCC34CC5CC(CC(C5)C3)C4)C(=O)N(Cc3ccc(Cl)cc3Cl)C1=C[C@H](C(C)(C)C)O[C@@H]2C | x | x | x | x | x | -3.5
CN1/C(=C/C2CC(=O)N(c3cccc4ccccc34)C2=O)C(C)(C)c2ccccc21 (configuration not stated) | -2.8 | -4.9 | -3.9 | -4.5 | 0.8 | -3.6
COc1ccc(-c2c(-c3ccc(O)cc3O)n[nH]c2C(F)(F)F)cc1 | 0.9 | -5.5 | -1.4 | x | -4.0 | -2.2
O=C(CSc1ncnc2ccccc12)Nc1ccc2c(c1)OCO2 | -1.8 | -1.2 | 3.3 | 97.8* | 1.2 | -2.0
C[C@H](CO)N1C[C@H](C)[C@@H](CN(C)C(=O)Cc2ccccc2)OCc2cn(nn2)CCCC1=O | x | x | x | x | x | -3.2
CCc1ccccc1Nc1nc2ccccc2n1C | -1.8 | -1.8 | -3.6 | 97.6* | -5.6 | 1.4
COc1ccc(CN2C[C@@H](CO)O[C@@H](n3cnc4c(NCCO)ncnc43)C2)cc1 | x | x | -23.3 | x | x | -0.3
Cc1ccc(NC(=O)CSCC(=O)N(C)CC(=O)Nc2cccc(F)c2)cc1 | 26.1 | -3.4 | 10.1 | 98.8* | x | -1.8
CCC(=O)N1CCc2cc(S(=O)(=O)CCC(=O)Nc3ccc(F)c(F)c3)ccc21 | 22.4 | -2.7 | 0.8 | 97.8* | -4.5 | -2.4
Cc1ccccc1C1=CC(=O)CC(C)(C)C1=O | x | x | x | x | x | 0.1
Cc1ccc(SC(=O)COc2ccccc2C)cc1 | 1.5 | 0.0 | 0.1 | 98.8* | 11.1 | 1.3
C=CCc1c(C)nc(SC)nc1Nc1ccccc1 | -3.2 | -3.2 | 2.4 | x | -2.8 | -1.2
CCc1ccc(-c2nc(CS(=O)CC(=O)NCc3ccco3)c(C)o2)cc1 (configuration not stated) | 5.6 | -0.9 | 7.3 | 98.6* | 8.0 | -9.1
C=CCN=C1NC(c2ccc(F)cc2)C(C(=O)OC)=C(C)N1Cc1ccccc1C(F)(F)F (configuration not stated) | x | x | x | x | x | -1.4
CCOc1ccc(-n2c(SCC(=O)Nc3ccc4c(c3)c3ccccc3n4CC)nnc2-c2cccnc2)cc1 | x | x | x | x | x | -0.4
CC1C/C(=C\c2cccnc2)C(=O)/C(=C/c2cccnc2)C1 (configuration not stated) | 5.6 | x | 0.4 | 95.5* | 6.5 | -12.3
CCCCCCNC(=O)C1CSCCS(=O)(=O)N1Cc1ccc(C)cc1 (configuration not stated) | x | x | x | x | x | 0.8
CCN(CC)CCNc1ccc(CO)c2sc3ccccc3c(=O)c12 | -25.3 | -7.9 | 5.9 | 47.0 | 19.1 | 4.9

Bioassay records as filed in PubChem.
